Measured values reported in PubChem BioAssay.
Where “and” joins values, the source holds several entries; their conditions need not be identical. Equal values may be shown once. Results filed as inconclusive are left out. Calls of active or inactive are those of the source. Unless noted, the limit is not given here; nearly all actives have AC50 up to about 26 µM.

How the values were obtained:
[1] = viability loss in pontine glioma line – cell-based, SU-DIPG-XVII, MIPE5.0, CellTiter-Glo, qHTS, dose response (AID 1347060); conditions: CellTiter-Glo ATP luminescence;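 as to AC50: cells exposed to compound for 48 hours before viability readout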
[2] = viability loss in pontine glioma line – cell-based, SU-DIPG-XIII, MIPE4.0, CellTiter-Glo, qHTS, dose response (AID 1347061; cut-off not given, nearly all actives have AC50 up to about 37 µM;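 also: cells exposed to compound for 48 hours before readout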); conditions: CellTiter-Glo ATP luminescence
[3] = viability loss in pontine glioma line – cell-based, JHH-DIPG-1, MIPE4.0, CellTiter-Glo, qHTS, dose response (AID 1347062; cut-off not given, nearly all actives have AC50 up to about 27 µM;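 as to AC50: cells exposed to compound for two days before readout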); conditions: JHH-DIPG-1 viability, CellTiter-Glo ATP luminescence
[4] = viability loss in pontine glioma line – cell-based, SU-DIPG-IV, MIPE4.0, CellTiter-Glo, qHTS, dose response (AID 1347063; cut-off not given, nearly all actives have AC50 up to about 30 µM;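 also: compound exposure lasted 48 hours before the viability readout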); conditions: CellTiter-Glo ATP luminescence
[5] = viability loss in pontine glioma line – cell-based, SU-DIPG-XIII, MIPE5.0, CellTiter-Glo, qHTS, dose response (AID 1347064; cut-off not given, nearly all actives have AC50 up to about 23 µM;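 as to AC50: cells exposed to compound for 48 hours before the viability read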); conditions: CellTiter-Glo ATP luminescence
[6] = viability loss in pontine glioma line – cell-based, SU-DIPG-XXV, MIPE5.0, CellTiter-Glo, qHTS, dose response (AID 1347065); conditions: CellTiter-Glo ATP luminescence;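 also: cells exposed to compound for 48 hours before ATP readout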
[7] = growth inhibition of DIPG cells – cell-based, MIPE4.0 library, CellTiter-Glo luminescence, qHTS (AID 1347066; cut-off not given, nearly all actives have AC50 up to about 30 µM;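 also: cells exposed to compound for 48 hours before readout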); conditions: SU-DIPG-VI viability, CellTiter-Glo ATP luminescence
[8] = JHH-DIPG-1 glioma cell viability, MIPE5.0 library, CellTiter-Glo luminescence, qHTS (AID 1347067); conditions: JHH-DIPG-1 glioma viability, CellTiter-Glo ATP luminescence;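 also: cells exposed to compound for 48 hours before readout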
[9] = growth inhibition of DIPG cells – cell-based, MIPE5.0 library, qHTS (AID 1347068; cut-off not given, nearly all actives have IC50 up to about 30 µM;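 as to IC50: cells exposed to compound for 48 hours before viability readout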); conditions: SU-DIPG-XXV viability
[10] = viability loss with induced miR-34 in A549 – imaging, A549 dox-inducible miR-34, nuclei and caspase counts, primary screen (AID 1347080;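 active = compounds whose cell count with miR-34 switched on is under 0.7 times the count with it off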); conditions: A549 miR-34 inducible, Hoechst nuclei count, 48 h
[11] = MELAS cybrid and Rieske KO viability enhancers – cell-based, MELAS cybrids, Rieske KO mouse fibroblasts, CellTiter-Glo, primary screen (AID 1508586;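 active = mean z-score across replicates of 1.96 or higher in either the MELAS or the Rieske mutant cell line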;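 also: z relative to plate mean and SD of compound and empty wells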); conditions: low glucose
[12] = P. berghei load reduction in hepatocytes – cell-based, HepG2, luciferase luminescence, HepG2 viability, primary screen (AID 624349; in the data active = parasite load remaining mostly below about 12%, no sharp cut-off; inactive = mostly above about 10%;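 also: 100% = mean of DMSO negative control wells on the same plate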); conditions: P. berghei liver stage in HepG2, luciferase luminescence, concentration not given here; parasite load remaining: stronger effect = lower value; viability: measured here: HepG2 viability without parasites
[13] = system: Aerobactin synthetase IucA (Klebsiella pneumoniae, hypervirulent); assay: biochemical IucA inhibition screen of LOPAC library by absorbance (AID 1346212; call rule not given here;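 also: 100% = no compound wells and 0% = no enzyme wells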); conditions: IucA enzyme assay, absorbance (OD) readout; stronger effect = lower value;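 tested at 8 µM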
[14] = liver-stage malaria parasite load reduction – cell-based, known kinase inhibitor set, luminescence, hepatoma host viability (AID 624392; call rule not given here;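 also: infected cells incubated roughly two days before readout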); conditions: Plasmodium liver stage in hepatoma cells, luciferase luminescence, concentration not given here; liver cell % of control: measured here: host liver cell viability; parasite % of control: stronger effect = lower value
[15] = compounds altering HSF1 focus formation in cells – imaging, Selleck Cancer Library (AID 1347162; in the data active = plate-normalised HSF1 focus index below about 0.46); conditions: human cells, HSF1 nuclear foci imaging, at 10 µM; SSMD: measured here: HSF1 foci SSMD mean; cell count: measured here: cell number; plate-normalised HSF1 focus index: stronger effect = lower value
[16] = compounds altering circadian rhythm period length – cell-based, LOPAC library, luminescence reporter (AID 2774; call rule not given here;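 also: values are relative to mean of DMSO wells on each plate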); conditions: circadian reporter cells, at 7 µM, actives lie on both sides
[17] = system: Hepatitis C virus NS3 helicase; assay: blockers of NS3h binding to ssDNA – biochemical, fluorescence polarization, LOPAC1280 library, primary screen (AID 687035; in the data active = inhibition above about 37%); conditions: Purified HCV NS3 helicase, Cy5-dT15 ssDNA binding fluorescence polarization; stronger effect = higher value; concentration not given here
[18] = compounds altering Cy5-DNA-NS3h complex signal – biochemical, LOPAC1280, artefact control for HCV NS3 helicase inhibitor project (AID 687037; call rule not given here); conditions: Cy5-DNA-NS3h complex fluorescence interference counterscreen
[19] = stronger effect = lower value, cell number ratio, induced over uninduced
[20] = measured here: relative caspase fold change +Dox/-Dox
[21] = measured here: total cells with miR-34 induction, stronger effect = lower value
[22] = measured here: total cells without miR-34 induction
[23] = MELAS cybrid survival, CellTiter-Glo 48 h, stronger effect = higher value
[24] = Rieske KO mouse fibroblast survival, CellTiter-Glo 72 h

COc1cc2cc(c1Cl)N(C)C(=O)C[C@H](OC(=O)C(C)C)[C@]1(C)O[C@@H]1[C@H](C)[C@@H]1C[C@@](O)(NC(=O)O1)[C@H](OC)/C=C/C=C(\C)C2
inactive: outcome [1] | outcome [2] | outcome [3] | outcome [4] | outcome [7]
active: AC50 [5] 0.0332 µM | AC50 [6] 0.00662 µM | AC50 [8] 0.00742 µM

O=C1C=CC[C@@H]2[C@H]3CCCN4CCC[C@@H](CN12)[C@@H]34
inactive: outcome [1] | outcome [2] | outcome [5] | outcome [6] | outcome [7] | outcome [8] | outcome [9]

CC(=O)O[C@@]12CO[C@@H]1C[C@H](O)[C@@]1(C)C(=O)[C@H](O)C3=C(C)[C@@H](O)C[C@@](O)([C@@H](OC(=O)c4ccccc4)[C@H]21)C3(C)C
inactive: outcome [2] | outcome [7] | outcome [8] | outcome [9]
active: AC50 [1] 23.5 µM

Cc1ccccc1-n1c(Cn2ncc3c(N)ncnc32)nc2cccc(C)c2c1=O
0.968: fold change [10, 20]
inactive: outcome [1] | outcome [2] | outcome [5] | outcome [6] | outcome [8] | outcome [9] | fold change [10, 19] 0.903 | z-score [11, 23] -0.332
9490: cell count [10, 22]
8570: cell count [10, 21]
0.957: z-score [11, 24]

COc1ccc2c(c1)/C(=C/c1cnc[nH]1)C(=O)N2
inactive: parasite load remaining [12] 16.5% | remaining activity [13] 119%
98.5%: viability [12]

Cc1[nH]nc2ccc(-c3cncc(OC[C@@H](N)Cc4c[nH]c5ccccc45)c3)cc12
active: AC50 [1] 0.833 µM | AC50 [2] 4.69 µM | AC50 [3] 0.59 µM | AC50 [4] 3.72 µM | AC50 [5] 0.742 µM | AC50 [6] 0.742 µM | AC50 [7] 14.8 µM | AC50 [8] 0.525 µM | IC50 [9] 1.86 µM

N=c1c2c(-c3ccccc3)c(-c3ccccc3)n(Cc3ccccc3)c2ncn1C1CCC(O)CC1 (stereo unspecified)
inactive: outcome [2]
active: AC50 [1] 18.6 µM | AC50 [4] 8.33 µM | AC50 [5] 16.6 µM | AC50 [6] 20.9 µM | IC50 [9] 18.6 µM

Clc1ccccc1C(c1ccccc1)(c1ccccc1)n1cccn1
inactive: outcome [2] | outcome [7] | outcome [9]
active: AC50 [1] 23.5 µM | AC50 [6] 33.2 µM | AC50 [8] 23.5 µM

O=C(O)CNC(=O)c1c(O)c2ccccc2n(Cc2ccccc2)c1=O
-0.159: z-score [11, 24]
inactive: outcome [1] | outcome [2] | outcome [3] | outcome [4] | outcome [5] | outcome [6] | outcome [7] | outcome [8] | outcome [9] | fold change [10, 19] 1.05 | z-score [11, 23] -0.124
8330: cell count [10, 21]
0.358: fold change [10, 20]
7930: cell count [10, 22]

Cc1ccccc1-n1c(Cn2cnc3c(N)ncnc32)nc2cccc(C)c2c1=O
6650: cell count [15]
91.8% and 81.8% and 99.4%: liver cell % of control [14]
2.3: SSMD [15]
inactive: parasite % of control [14] 49.6% and 56.6% and 61.4% | outcome [1] | outcome [5] | outcome [6] | outcome [8] | outcome [9] | plate-normalised HSF1 focus index [15] 1.12
active: AC50 [2] 4.18 µM | AC50 [3] 1.32 µM | AC50 [4] 0.105 µM | AC50 [7] 0.743 µM

C/C(=C\c1csc(C)n1)[C@@H]1C[C@@H]2O[C@]2(C)CCC[C@H](C)[C@H](O)[C@@H](C)C(=O)C(C)(C)[C@@H](O)CC(=O)O1
inactive: outcome [2] | outcome [3] | outcome [4] | outcome [5] | outcome [7]
active: AC50 [1] 0.00263 µM | AC50 [6] 0.00166 µM

CCOP(=O)(OCC)C(C)NC(=O)N(CCCl)N=O (stereo unspecified)
inactive: outcome [1] | outcome [2] | outcome [3] | outcome [5] | outcome [6] | outcome [7] | outcome [8] | outcome [9]

C[Se]C[C@H](N)C(=O)O
inactive: period change [16] -0.13 h | inhibition [17] -5% | fluorescence ratio (interference) [18] 1 | remaining activity [13] 106%

CSCC[C@@H](NC(=O)[C@@H](Cc1ccccc1)NC(=O)CNC(=O)CNC(=O)[C@@H](N)Cc1ccc(O)cc1)C(=O)O
inactive: outcome [1] | outcome [2] | outcome [3] | outcome [4] | outcome [5] | outcome [6] | outcome [8] | outcome [9]

C[C@]12CC[C@@H]3c4ccc(OC(=O)N(CCCl)CCCl)cc4CC[C@H]3[C@@H]1CC[C@@H]2OP(=O)(O)O
inactive: outcome [1] | outcome [2] | outcome [3] | outcome [4] | outcome [5] | outcome [6] | outcome [7] | outcome [8] | outcome [9]

CCN1CCN(C(=O)Cc2ccc(Nc3ncc(F)c(Nc4ccc(C(=O)Nc5ccccc5Cl)cc4)n3)cc2)CC1
inactive: outcome [2] | fold change [10, 19] 0.811
0.731: fold change [10, 20]
active: AC50 [1] 1.86 µM | AC50 [3] 10.5 µM | AC50 [4] 8.33 µM | AC50 [5] 6.61 µM | AC50 [6] 1.05 µM | AC50 [7] 5.9 µM | AC50 [8] 3.72 µM | IC50 [9] 23.5 µM | z-score [11, 23] 2.83
705: cell count [10, 21]
869: cell count [10, 22]
-1.29: z-score [11, 24]

CCc1c(C(=O)C(N)=O)c2c(OCC(=O)O)cccc2n1Cc1ccccc1
1.11: fold change [10, 20]
7750: cell count [10, 21]
inactive: outcome [1] | outcome [2] | outcome [3] | outcome [4] | outcome [5] | outcome [6] | outcome [7] | outcome [8] | outcome [9] | fold change [10, 19] 0.89 | z-score [11, 23] -0.413
0.396: z-score [11, 24]
8710: cell count [10, 22]
